Results reported in PubChem BioAssay AID1578 (Sanford-Burnham Center for Chemical Genomics, 2009).
Several values for one entry are separate records, joined by “and”; a condition that tells them apart may be missing. Equal values may be shown once. Screen size: about 290,000 compounds; about 3,000 (1%) were called active. Rule as the data show it: active = inhibition mostly above about 36% (no sharp cut-off); inactive = mostly below about 34%. Shown is part of a subset that was picked to be rich in actives. Some compounds were tested as several samples or in several runs, with calls that do not always agree.

Test: NOD1 signaling inhibitors, primary screen, cell-based, luminescence, uHTS (AID 1578);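 also: HEK-293T reporter cells stimulated with the NOD1 agonist gamma-tri-DAP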
Details: NOD1-driven NF-kB luciferase reporter cells, at 4 µM, stronger effect = higher value
In the case of `N#CC(C#N)=NNc1ccc(S(N)(=O)=O)cc1`, the inhibition is reported as -10.8% (inactive).
With `CN(C)c1ccc(/C=C/C=C2/C(=O)NC(=O)N(c3ccccc3)C2=O)cc1` the inhibition was 80.9% (active).
For `Cc1cc(C)cc(N2C(=O)NC(=O)/C(=C\C=C\c3ccco3)C2=O)c1`, the inhibition was 67.1% (inactive).
In the case of `C=CCn1c(O)c(/C(C)=N/N2CCCCCC2)c(=O)[nH]c1=O`, the inhibition is reported as -6.9% (inactive).
With `CC12CC[C@H]3[C@@H](CCC4(O)C[C@H](O)CCC34/C=N/NC(=O)c3ccccc3Cl)C1(O)CCC2C1=CC(=O)OC1` (stereo not given in full) the inhibition was 3% (inactive).
With `CC(C)C(=O)c1cn(Cc2ccccc2C#N)c2ccccc12` the inhibition was -11.1% (inactive).
In the case of `CCOC(=O)CCN=Cc1c(O)n(-c2ccc(Br)cc2)c(=O)[nH]c1=O`, the inhibition is reported as -27.1% (inactive).
In the case of `O=Cc1cn(Cc2ccc(F)cc2)c2ccccc12`, the inhibition is reported as 6.2% (inactive).
In the case of `O=C(CSC1c2ccccc2-c2ccccc21)N/N=C/c1ccccc1`, the inhibition is reported as 14.7% (inactive).
In the case of `CCCCOC(=O)C1=C(N)OC2=C(C(=O)CCC2)[C@]12C(=O)N(C)c1ccccc12`, the inhibition is reported as 2.2% (inactive).
For `COc1cc(C=C2C(=O)NC(=O)NC2=O)ccc1OCc1ccc([N+](=O)[O-])cc1`, the inhibition was -52% (inactive).
In the case of `O=C1NC(=O)N(c2ccccc2)C(=O)/C1=C/c1ccoc1`, the inhibition is reported as -13.5% (inactive).
With `O=C1NC(=O)C(=Cc2ccc3ccccc3c2)C(=O)N1` the inhibition was -4.2% (inactive).
For `C/C(=N\N1CCCCCC1)c1c(O)n(C2CCCCC2)c(=O)[nH]c1=O`, the inhibition was -7.2% (inactive).
In the case of `Cc1ccsc1C(=O)C1CCCN(Cc2cc3ccccc3o2)C1` (stereo not given), the inhibition is reported as 75.6% (active).
In the case of `CCOC(=O)CNC(=O)CNC(=O)C(Cc1ccc(N(CCCl)CCCl)cc1)NC(C)=O` (stereo not given), the inhibition is reported as -43.1% (inactive).
For `CCOc1cc2c(cc1OCC)-n1cccc1C(c1ccccc1OC)NC2` (stereo not given), the inhibition was 4.7% (inactive).
For `COCc1ccc(CN2CCCC(C(=O)c3sccc3C)C2)o1` (stereo not given), the inhibition was -44.8% (inactive).
For `CCOC(=O)C1=C(N)OC2=C(C(=O)CCC2)C12C(=O)N(C)c1ccccc12` (stereo not given), the inhibition was -7.5% (inactive).
In the case of `COC(=O)c1c(C)n(Cc2ccc3c(c2)OCO3)c2ccc(O)cc12`, the inhibition is reported as 48.3% (active).
In the case of `CCC(C)C12CN3CCN(CC(C)(C3)C1=O)C2` (stereo not given), the inhibition is reported as 4.3% (inactive).
With `O=C(/C=C/c1ccc2c(c1)OCO2)c1c(O)n(CCC2=CCCCC2)c(=O)[nH]c1=O` the inhibition was 34.4% (inactive).
For `Nc1ccccc1-[n+]1c(-c2ccccc2)cc(-c2ccccc2)cc1-c1ccccc1`, the inhibition was -5.4% (inactive).
In the case of `Cc1ccccc1NC(=O)CCl`, the inhibition is reported as 18.4% (inactive).
In the case of `O=C1NC(=O)N(Cc2ccccc2)C(=O)/C1=C\c1ccco1`, the inhibition is reported as -5.6% (inactive).
In the case of `COC(=O)c1ccc(NC(=O)CSc2nc3ccc(N4C(=O)C5C6C=CC(C6)C5C4=O)cc3s2)cc1` (stereo not given), the inhibition is reported as 104% (active).
For `Cc1nn(Cc2ccccc2)c(Cl)c1C(=O)OCC(=O)Nc1cccc2ccccc12`, the inhibition was -17.7% (inactive).
With `C[C@]12CC[C@H]3C(CCC4(O)CC(O)CC[C@]34C=O)C1=CC[C@H]2c1ccc(=O)oc1` (stereo not given in full) the inhibition was 60.3% (active).
With `CN(C)c1ccc(C=C(C#N)C#N)cc1` the inhibition was -35.8% (inactive).
In the case of `Cc1cc(N2CCCCC2)ccc1C=C1C(=O)N(C)C(=S)N(C)C1=O`, the inhibition is reported as -10.1% (inactive).
For `Cc1ccsc1C(=O)C1CCCN(Cc2sc(N(C)C)nc2Cl)C1` (stereo not given), the inhibition was 60.9% (active).
With `Cc1c(C=O)c2ccccc2n1Cc1ccccc1F` the inhibition was 5% (inactive).
For `Cc1cc(C)n(-c2ccc(NN=C(C#N)C#N)cc2)n1`, the inhibition was 41.2% (active).
In the case of `c1ccc(-c2cc(-c3ccccc3)[n+](-c3ccccc3)c(-c3ccccc3)c2)cc1`, the inhibition is reported as 65.7% (active).
For `Cc1cc(C)n2nc(C)[n+](C)c2n1`, the inhibition was -17.4% (inactive).
For `CCCCCn1c(=O)c(C(=O)NCc2ccncc2)c(O)c2ccccc21`, the inhibition was 21.6% (inactive).
For `c1cncc(C2Nc3cccc4cccc(c34)N2)c1`, the inhibition was 54.6% (active) and -3.4% (inactive).
In the case of `CCOC(=O)Cc1csc(NC(=O)c2c(O)c3ccccc3n(CCC(C)C)c2=O)n1`, the inhibition is reported as -27.7% (inactive).
For `Cc1cccc(CN2CCCN(Cc3ccc(Cl)cc3)S2(=O)=O)c1`, the inhibition was 2.2% (inactive).
For `O=P(O)(O)C#Cc1ccccc1`, the inhibition was -12.9% (inactive).
With `O=C(NC(Cc1cnc[nH]1)C(=O)O)c1ccccc1` (stereo not given) the inhibition was -20.8% (inactive).
In the case of `CCOC(=O)c1c(C)n(Cc2ccc3c(c2)OCO3)c2ccc(O)cc12`, the inhibition is reported as -7.9% (inactive).
With `O=[N+]([O-])c1ccc(N2CCNCC2)cc1N1CCCCCC1` the inhibition was -7.5% (inactive).
In the case of `CCCCCCCCN=Cc1c(O)[nH]c(=O)[nH]c1=O`, the inhibition is reported as -1.5% (inactive).
With `O=C1NC(=S)NC(=O)C1=Cc1cccc2cc3ccccc3cc12` the inhibition was 59.4% (active).
In the case of `CCCCCn1c(=O)c(C(=O)Nc2ccccc2)c(O)c2ccccc21`, the inhibition is reported as -20.5% (inactive).
In the case of `CN1CCN(c2nc([N+](=O)[O-])nn2C)CC1`, the inhibition is reported as -15.4% (inactive).
For `O=[N+]([O-])c1ccc(C2[C@H]3C(c4ccccc4)=NC4(CCCC4)N23)cc1` (stereo not given in full), the inhibition was -19.9% (inactive).
With `CCCCC(CC)COCCCN=Cc1c(O)[nH]c(=S)[nH]c1=O` (stereo not given) the inhibition was 34.9% (active).
In the case of `Cc1ccc(N2CCN(CCc3ccccc3)CC2)cc1`, the inhibition is reported as 10.7% (inactive).
For `CCN(CC)S(=O)(=O)c1ccc(NN=C(C#N)C#N)cc1`, the inhibition was 9.7% (inactive).
With `Cc1ccc(CN2CCCC(C(=O)c3sccc3C)C2)o1` (stereo not given) the inhibition was -19.5% (inactive).
For `CCc1ccc(CN2CCCC(C(=O)c3sccc3C)C2)o1` (stereo not given), the inhibition was -19% (inactive).
In the case of `CCCCn1c(=O)c(C(=O)Nc2ccccc2)c(O)c2ccccc21`, the inhibition is reported as 14.3% (inactive).
In the case of `Cc1cccc(N2C(=O)NC(=O)/C(=C\C=C\c3ccco3)C2=O)c1`, the inhibition is reported as -6.1% (inactive).
For `CC#CP(=O)(OC)C(O)(CF)c1ccccc1` (stereo not given), the inhibition was -41.2% (inactive).
With `O=[N+]([O-])c1ccc(-[n+]2c(-c3ccccc3)cc(-c3ccccc3)cc2-c2ccccc2)cc1` the inhibition was -8.8% (inactive).
For `CCn1cc(C(=O)NCc2ccccc2)c2ccccc21`, the inhibition was -16.6% (inactive).
In the case of `CCCCn1c(O)c(C(C)=NCCCn2ccnc2)c(=O)[nH]c1=O`, the inhibition is reported as -5.8% (inactive).
With `C=CCn1c(O)c(C(CC)=Nc2cccc(C(=O)O)c2)c(=O)[nH]c1=O` the inhibition was 5.1% (inactive).
In the case of `Cc1ccsc1C(=O)C1CCCN(Cc2cnc(N(C)C)s2)C1` (stereo not given), the inhibition is reported as -26.4% (inactive).
For `O=C1NC(=O)C(=Cc2ccc(Sc3ccccc3)o2)C(=O)N1`, the inhibition was 1.7% (inactive).
With `CCC(=O)c1cn(Cc2ccccc2C#N)c2ccccc12` the inhibition was 8.5% (inactive).
With `CC(=O)Nc1ccc(CC(=O)N2CCN(Cc3ccccc3)CC2)cc1` the inhibition was 25.2% (inactive).
With `O=c1[nH]c(=S)n(Cc2ccc(F)cc2)c(O)c1C=NCCCn1ccnc1` the inhibition was -9.5% (inactive).
In the case of `CCOc1cc2c(cc1OCC)-n1cccc1C(c1ccc(OC)cc1)NC2` (stereo not given), the inhibition is reported as -5.9% (inactive).
In the case of `NC(=S)c1cn(C2OC(CO)C(O)C2O)c2ncnc(N)c12` (stereo not given), the inhibition is reported as 104% (active).
For `CC(=O)[C@@]1(O)CC[C@H]2[C@@H]3CC=C4C[C@@H](O)CC[C@]4(C)[C@H]3CC[C@@]21C`, the inhibition was -24.8% (inactive).
With `C/C1=C\[C@@H](C)C/C=C/[C@H]2[C@@H]3O[C@]3(C)[C@@H](C)[C@H]3[C@H](Cc4c[nH]c5ccccc45)NC(=O)[C@]32C(=O)/C=C/C(=O)[C@@H]1O` the inhibition was -3.4% (inactive).
In the case of `COc1ccc(/C=C/C(=O)c2c(O)n(CCC3=CCCCC3)c(=O)[nH]c2=O)cc1`, the inhibition is reported as 79.8% (active).
In the case of `NC1=C([N+](=O)[O-])C(c2ccc3c(c2)OCO3)c2c(c3ccccc3oc2=O)O1` (stereo not given), the inhibition is reported as -6% (inactive).
With `O=Cc1cn(Cc2ccccc2F)c2ccccc12` the inhibition was 30.3% (inactive).
With `CCOC(=O)c1c(-n2c(C)cc(C=C3C(=O)NC(=O)NC3=O)c2C)sc2c1CCCC2` the inhibition was 1.7% (inactive).
In the case of `N#CC(C#N)=NNc1ccc(-n2ccc(C(F)(F)F)n2)cc1`, the inhibition is reported as 36.7% (active).
For `CN[C@H]1C[C@H]2O[C@@](C)([C@H]1OC)n1c3ccccc3c3c4c(c5c6ccccc6n2c5c31)C(=O)NC4`, the inhibition was 1.7% (inactive).
In the case of `CCCCCCNC(=O)N[C@@H](Cc1ccc(O)cc1)C(=O)NCCC[C@H]1CN2C(=NC[C@H]2C)N1CC1CCC1`, the inhibition is reported as 2.9% (inactive).
With `COc1ccc(/C=C/C(=O)c2c(O)n(CCC3=CCCCC3)c(=O)[nH]c2=O)cc1OC` the inhibition was 14.2% (inactive).
In the case of `C[C@@H]1C[C@H]2OC(=O)C3(CO3)[C@H]2[C@H](O)[C@]2(C)C(=O)C3OC3[C@@H]12` (stereo not given in full), the inhibition is reported as 65.6% (active).
With `COC(=O)C(C)Oc1cc(C)cc2oc(=O)c3c(c12)CCCC3` (stereo not given) the inhibition was -9.2% (inactive).
For `Cc1ccc2cc(C=C(C#N)C#N)c(Cl)nc2c1`, the inhibition was 72.2% (active).
With `CCOC(=O)CNC(=S)N1CC2C[C@@H](C1)Cn1c2cccc1=O` the inhibition was 0.7% (inactive).
With `O=C(Cc1ccccc1)Oc1cccc(-n2cnnn2)c1` the inhibition was -14.2% (inactive).
For `Cn1cc(/C=C2\C(=O)NC(=O)N(c3ccccc3)C2=O)c2ccccc21`, the inhibition was -3.2% (inactive).
With `CCN1C(=O)C(=C/C=C/c2ccco2)C(=O)N(CC)C1=S` the inhibition was -25.5% (inactive).
For `CN1C(=O)C(=Cc2cn(CC#N)c3ccccc23)C(=O)N(C)C1=O`, the inhibition was 1.8% (inactive).
For `CC[C@@]1(O)C(=O)OCc2c1cc1n(c2=O)Cc2cc3c(NC(=O)CN)cccc3nc2-1`, the inhibition was 7.7% (inactive).
With `CC(=O)OC(C)(C)/C=C/C(=O)[C@](C)(O)[C@H]1[C@H](O)C[C@@]2(C)[C@@H]3CC=C4[C@H](C[C@H](O)C(=O)C4(C)C)[C@]3(C)C(=O)C[C@]12C` the inhibition was 92.6% (active).
With `CC(=O)c1cn(Cc2ccccc2C#N)c2ccccc12` the inhibition was 78% (active).
In the case of `Cc1ccsc1C(=O)C1CCCN(Cc2ccc(O)cc2)C1` (stereo not given), the inhibition is reported as -32.6% (inactive).
With `Cc1cnn(C2CCN(C)CC2)c1N` the inhibition was -8.2% (inactive).
With `COc1ccccc1N1CCN(Cc2ccccc2Cl)CC1` the inhibition was -17.2% (inactive).
For `CC1=CC2/C=C(\C)CCC(O)C(O)/C=C/C(=O)C23C(=O)NC(CC(C)C)C3C1C` (stereo not given), the inhibition was 90.7% (active).
With `C/C(=C\c1ccc(N(C)C)cc1)[N+](=O)[O-]` the inhibition was 41.9% (inactive).
For `C[C@H]1C[C@@H](C)C(=O)[C@@H]([C@H](O)CC2CC(=O)NC(=O)C2)C1`, the inhibition was 88% (active).
For `COCCOC(=O)C1=C(N)Oc2c(c(=O)oc3ccccc23)C1c1ccncc1` (stereo not given), the inhibition was -14.2% (inactive).
